# Key:
# Assay in all cases: PBM binding z-score (relative to random genomic background probes); higher = stronger binding; sequences stand for … in GC…GCGATTGACAGCGTAGAATGAAGG
# [1] = tested on: PPARg:RXRa DBDmut IVT, anti-RXR (DBD mutation: RXRa K156A/R161A, NR concentration 270 nM, RXRa partner concentration 90 nM)
# Summary of the method: (§1)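 Ligand-free nuclear receptor dimers were applied to custom Agilent 4×180K protein-binding microarrays whose double-stranded probes carried direct-repeat seeds, single-nucleotide variants, half-site ablations and random human genomic background sequences in 34-nt variable regions. Incubation lasted 1 h. Binding z-scores were computed against the random background probes from regression-normalized fluorescence.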
# [2] = tested on: PPARg:RXRa IVT, anti-PPARg (NR concentration 270 nM, RXRa partner concentration 90 nM)
# Summary of the method: as §1
# [3] = tested on: PPARg DBDmut:RXRa IVT, anti-PPARg (DBD mutation: PPARg1 K132A/R137A, NR concentration 270 nM, RXRa partner concentration 90 nM)
# Summary of the method: as §1
# [4] = tested on: PPARg DBDmut IVT, anti-PPARg (DBD mutation: PPARg1 K132A/R137A, NR concentration 270 nM)
# Summary of the method: as §1
# [5] = tested on: PPARg homodimer (NR concentration 180 nM)
# Summary of the method: as §1
# [6] = tested on: PXR:RXRa (NR concentration 270 nM, RXRa partner concentration 90 nM)
# Summary of the method: as §1
# [7] = tested on: PXR homodimer (NR concentration 270 nM)
# Summary of the method: as §1
# [8] = tested on: RARa:RXR (NR concentration 270 nM, RXRa partner concentration 90 nM)
# Summary of the method: as §1
# [9] = tested on: RARa homodimer (NR concentration 270 nM)
# Summary of the method: as §1
# [10] = tested on: RARb:RXRa (NR concentration 270 nM, RXRa partner concentration 90 nM)
# Summary of the method: as §1
Sequence,PBM binding z-score [1],PBM binding z-score [2],PBM binding z-score [3],PBM binding z-score [4],PBM binding z-score [5],PBM binding z-score [6],PBM binding z-score [7],PBM binding z-score [8],PBM binding z-score [9],PBM binding z-score [10]
ATCGAAAGGACGTGAGGTGAGTATACAGAAAGGC,-0.822,0.152,1.3,0.397,0.165,-0.361,-0.0869,0.0924,0.0832,1.09
CATACAGGGTCAGCTAGGCCAGAGCAGGGACGGC,0.983,2.45,0.782,0.361,1.29,2.04,0.078,2.84,0.253,4.15
CGAAAGAGGGCATGAGTTGATAGCAAATGCCGAT,2.11,1.03,0.384,-0.376,-0.223,0.604,-0.0785,0.777,-0.0626,2.08
ATCTCTAGGTAAAAGTCCAGTGAATCCCGAGGAT,2.07,1.54,0.922,0.924,0.148,-0.1,0.357,-0.148,0.615,0.582
ATCTCTAAGTAACCAAGTTCAGTGAATGCCGAAC,-0.304,0.256,0.36,0.891,0.71,1.3,1.61,0.788,0.561,1.16
CGAATTAGGTCAAGGACAGTGAATCTCCGCACGC,8.12,8.06,3.79,1.82,1.89,1.28,0.205,2.79,0.19,4.18
CCTGCTAGGTCATGGGCAGCTAATCTACAGTATG,4.17,3.73,0.149,-0.33,1.36,1.1,-0.682,2.68,0.607,3.83
AACTCTAGGTAAGACTCAGTTCAGTGAAGAACGC,1.6,0.848,0.278,-0.04,0.345,0.534,0.651,0.155,0.797,0.272
CGAACTAGGGCATGAGTTGATAGCAAATGCCGAT,7.01,6.1,1.05,0.0296,-0.00514,-0.191,-0.257,0.155,-0.133,1.12
CGAACTAGGTCAAGGACAGCGAATCTCCGCACGC,7.76,8.26,2.54,2.03,1.63,1.06,0.0262,1.9,0.554,3.81
CGTGCAAGGTCAGCAGGTCAGTGAAAGCGACGTG,3.36,3.96,-0.142,0.527,2.62,3.87,0.564,4.71,0.769,5.35
ACCGAAAGGTCGAAGGTGAGTATACCCACCCGAA,0.582,2.06,0.374,0.174,0.885,3.14,0.0236,4.6,0.157,3.84
CCTGTTAGGTCATGGTCAGCTAATCTACAGTATG,3.41,2.86,0.756,1.29,2.12,1.77,0.504,2.9,0.828,4.16
TAGCCTAGGTCATGGGTCAGTATACCACGCGAAC,1.91,4.28,1.25,0.834,2.55,2.92,0.237,4.22,0.889,4.1
TCATATAGGTAAACAGGTGAAAATCCGTAAGTTA,4.38,4.3,1.27,0.925,1.28,1.18,0.297,1.4,1.83,0.846
CCGACTGGGGCAGAAAGGTTACTATACCATCCGG,2.21,1.68,-0.665,-1.26,0.373,0.533,-0.207,1.18,-0.156,1.53
TCATATAGATAATACAGGTGAAAGTCGGCATCTA,2.86,1.53,1.59,1.15,0.855,0.717,0.495,1.04,2.03,0.481
TCATATAGGTAATACAGGTGAAAGACGGCATCTA,4.17,3.37,1.39,1.69,1.42,0.845,0.764,1.34,1.85,0.786
CCTACTGGGCCAAATGTCATTGATTCCAATGCTC,4.77,4.36,0.17,0.471,0.28,-0.184,-0.329,0.0171,-0.233,0.654
CCTACTGGGCCATTCAGAGGTCGTTGATCATATG,4.62,3.78,-0.302,0.289,0.217,1.55,0.112,1.27,-0.226,1.11
TCGAGTAGGTTACCAATGGGGCATTAAGCTTTCT,2.97,2.74,-0.388,-0.404,-0.656,-0.325,-1.08,0.0202,-1.28,0.864
TCTAGCAGGCCGGAGGGTCACTCAAGAGGTACGG,0.524,-0.0805,-0.889,-1.31,0.278,0.98,-0.311,1.65,-0.429,1.74
TATACAGGGTCAAAGGACAGAGTACGAATGTCGA,2.27,4.9,3.23,2.81,2.18,3.68,1.01,4.56,1.66,4.55
ATACCAAGGTGATCGCGAGGTCGTTGATACTAAC,0.441,1.35,0.0109,0.101,0.588,3.17,1.13,1.84,-0.462,1.24

Sequence,PBM binding z-score [1],PBM binding z-score [2],PBM binding z-score [3],PBM binding z-score [4],PBM binding z-score [5],PBM binding z-score [6],PBM binding z-score [7],PBM binding z-score [8],PBM binding z-score [9],PBM binding z-score [10]
ATCTGTAGGTAACAAGTTCAGTGAAAGAGAGGAC,2.85,2.64,1.31,0.975,1.16,1.58,0.906,1.16,0.818,1.63
TCATATAGGTAAATGCTAGGTGGAAGTCCGATCT,3.98,2.01,1.68,0.774,0.237,0.234,0.0145,0.241,0.904,0.253
TCTAGTTGGTCACCGAGGTCACACACGACGGGTA,2.51,4.29,1.31,2.33,3.73,5.31,2.5,5.61,1.78,3.92
CAGCCTAGGTCAGCGCCAGTATAGGAGGAACGTT,1.84,1.37,-1.15,-0.469,0.899,0.373,-0.685,1.15,-0.632,3.71
TAGCCTAGGTGAGATCGGGCCAGTATACGCTATA,0.128,1.07,-0.934,-1.25,-0.915,-0.281,-0.98,0.347,-1.23,-0.0511
CCTACTGGACCAAAAAGGTCATTGATGCCGATAA,1.82,2.46,-0.0112,-0.226,4.04,4.77,2.35,5.09,3.15,3.96
CGAATTAGGTCATCCAGGACAGTGAATACATTGA,8.48,8.35,3.83,2.81,2.25,2.36,1.3,2.86,1.08,4.14
TCGAGTAGGTTAGTCGGGACATTCAGCCAACATA,1.85,1.48,-0.367,-1.31,-0.431,-0.161,-0.242,0.166,-0.452,0.165
CGTCAGAGTTCAACTAAGGTAACGTAAAGCACGC,0.228,1.32,0.422,0.416,2.24,5.76,6.21,4.1,1.3,4.73
TCTAGTTGGTCAAGGGTCACACACTCGAAATGCG,2.52,5.1,1.64,0.978,4.73,4.32,0.895,5.98,2.83,3.94
GCGACTGGGGCAAAGCAGGTGACCATAAGGTTGG,4.22,3.65,-0.66,-0.849,0.17,-0.318,-0.7,0.805,-0.538,0.913
CCTGCTAGGTCAGTGGTCAGCTAAAGCAGCTCGC,3.16,2.76,-1.08,-1.65,0.944,-0.0429,-0.667,0.509,-0.82,3.42
CAAACTACGTCACGAAAGGTCAAAGTCGAATGAC,0.398,2.49,1.4,1.92,3.68,5.52,1.91,6.35,2.63,4.43
TAGCCTAGGACATTCAGGGGCCAGTATAGAAAGC,-0.851,-0.425,-0.632,-1.43,-1.03,-0.401,-0.611,-0.598,-0.859,0.541
AGAACGAGGGCAATGAGGTGATAGCACGGGTGGC,3.36,3.33,0.776,0.448,0.588,1.06,0.905,0.818,0.144,2.13
GCTTGTATATCAAGGTTAAGAAAGACTAAGCTAA,0.247,0.653,0.195,0.533,-0.0686,0.625,-0.223,0.967,0.663,1.03
CGTCCAAGGTCAATGCTAGGTCAGTCAAAGCATT,3.29,3.92,0.558,-0.362,4.74,4.84,1.29,5.75,1.17,5.36
CGTCCAAGGTCAGCGAGGTCAGTGAATGCCGAGT,3.43,3.81,-0.776,-0.834,4.66,6.03,11.6,5.42,1.25,5.45
TCGCCTAGGTCATTCAGGGGCCAGTATAGAAAGC,2.54,2.19,-0.243,-0.908,1.82,2.3,-0.0121,3.36,-0.254,3.96
GCGACTGGGGCAAAGCAGGTTTCCATAAGGTTGG,4.2,3.02,-0.184,-0.615,-0.0282,-0.473,-0.449,-0.165,-0.557,0.376
GCTATTAGTTGAAAGGGCAACCGGATGATTCTCG,0.432,0.892,0.0968,-0.308,1.33,0.775,0.0713,1.37,1.05,2.1
AGAATGATGTTACCAAAGATCAGGGAAACGCTTG,-0.0632,0.0152,0.508,0.116,-0.153,-0.39,-0.411,0.018,0.147,-0.129
ATACCAAGGTGATCGTGATGTCGTTGATACTAAC,0.486,0.996,0.919,1.1,0.247,-0.038,0.104,0.057,0.517,0.325
ATATGTAGGTTAAGGGTCATTGAGGTTGGTTCGC,7.14,7.77,2.89,2.08,3.71,5.1,4.17,5.84,2.44,3.7

# From the supplement of paper PMC6555819
